# Screening results: PubChem, several laboratories
# eIF4H inh – inhibitors of RNA binding by human eIF4H; eIF4H fluorescence polarization binding assay; inhibition, % at 35 µM; actives 0.94% (n = 290,000);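 further: calls also rest on retests at 20 µM and on dose response follow-up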
# PABP1 MLLE inh – inhibitors of microRNA-mediated deadenylation, human PABP1 MLLE binding; GST-MLLE / FITC-PAM2 fluorescence polarization; inhibition, % at 20 µM; actives 0.36% (n = 360,000); AID 588489; in the data active means inhibition above about 35%, passing the limit was not always enough;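 further: plate controls were DMSO wells with GST-MLLE for no effect and wells lacking GST-MLLE protein for full effect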
# Target sequence (P11940 whole entry, looked up): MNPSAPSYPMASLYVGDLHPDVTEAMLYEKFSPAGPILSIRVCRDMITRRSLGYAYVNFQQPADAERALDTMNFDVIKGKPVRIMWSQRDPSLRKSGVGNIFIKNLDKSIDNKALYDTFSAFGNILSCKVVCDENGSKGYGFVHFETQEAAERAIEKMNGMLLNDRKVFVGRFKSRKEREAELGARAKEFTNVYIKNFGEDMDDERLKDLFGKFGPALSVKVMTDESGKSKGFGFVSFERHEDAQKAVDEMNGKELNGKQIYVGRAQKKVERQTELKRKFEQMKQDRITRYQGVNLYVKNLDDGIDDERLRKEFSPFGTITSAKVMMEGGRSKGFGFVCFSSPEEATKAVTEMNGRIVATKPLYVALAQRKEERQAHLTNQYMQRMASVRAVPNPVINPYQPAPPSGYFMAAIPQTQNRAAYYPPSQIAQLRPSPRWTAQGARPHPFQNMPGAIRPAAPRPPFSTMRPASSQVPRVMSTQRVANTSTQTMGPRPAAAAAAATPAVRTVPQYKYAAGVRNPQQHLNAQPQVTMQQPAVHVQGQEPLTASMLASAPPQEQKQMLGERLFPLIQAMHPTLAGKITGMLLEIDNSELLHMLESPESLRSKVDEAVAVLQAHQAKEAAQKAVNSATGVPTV
# PABP polyA inh – blocks human PABP binding to poly(A) RNA; inhibition, % at 35 µM; P11940; actives 1% (n = 290,000); fluorescence polarization; AID 2014;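 further: calls also rest on retests at 20 µM and on dose response follow-up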
# M18AAP inhibitor – PfM18AAP enzyme inhibition | recombinant PfM18AAP, H-Glu-NHMec fluorogenic cleavage | inhibition, % at 7.35 µM | actives 1.2% (n = 290,000) | AID 1822;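 active means inhibition above the campaign mean inhibition over all tested compounds plus 3 SD, cut at about 28% in these data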;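 further: 0% = plate median of test compound wells and 100% = 2 mM ZnCl2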
# PERK inh – inhibitors of human PERK kinase. Q9NZJ5. CHO PERK-DD fusion, SEAP luminescence translation reporter. inhibition, % at 5.6 µM. actives 0.17% (n = 220,000). AID 1416;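 active means inhibition above the mean inhibition of all tested compounds plus 3 SD, set separately per screening campaign, cut at about 2.9% in these data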;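 further: PERK kinase domain activated by AP20187 dimerizer at 100 nM; 0% = DMSO with dimerizer and 100% = rapamycin at 8.4 µM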
# eIF4E 4G PPI – inhibitors of eIF4E and eIF4G interaction in translation initiation. P63073+Q04637. TR-FRET eIF4E-eIF4GI(517-606) binding, 2 h. inhibition, % at 21.7 µM. actives 0.37% (n = 220,000). AID 782;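 active means inhibition above about 30%, limit read from the data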;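 further: 0% = full FRET control wells and 100% = background wells lacking eIF4GI fragment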
# * = called active by the depositor; i = inactive; ? = inconclusive; . = no result given; + = active, no number; [ ] = dose if it differs, or a comment. A selection: hits, their analogues and other compounds. The true share with any hit is near 2.4%. Unless noted, how the calls were made is not given here.
SMILES,eIF4H inh,PABP1 MLLE inh,PABP polyA inh,M18AAP inhibitor,PERK inh,eIF4E 4G PPI
FC(F)(F)c1ccccc1NC(=S)N1CCCC1,-6.8,-12.9,0.6,6.0,0.8,-0.9
COc1cccc(CN(C)CC(=O)NC(=O)NCc2ccco2)c1,50.0*,2.6,30.0*,4.9,-0.6,-9.9
CC(C)NS(=O)(=O)c1ccc(NC(=S)NC(=O)c2cccc([N+](=O)[O-])c2)cc1,-1.2,48.3*,12.5,3.3,0.5,1.7
COc1ccccc1C(=O)Nc1ncc2c(n1)CC(c1ccco1)CC2=O (stereo unspecified),73.8*,7.2,37.3*,-1.5,-0.1,-2.7
CCOC(=O)CNC(=O)c1ccc(C)cc1,-8.2,0.2,0.0,4.7,0.2,-2.1
O=[N+]([O-])c1ccc(N/N=C\c2ccccc2OCc2ccccc2)cc1,23.3*,-113.1,73.7*,-10.4,0.0,4.1
Cc1ccc(/C=N/Nc2nnc(Cc3ccccc3)c(=O)[nH]2)o1,5.1,7.9,5.8,4.1,0.7,-2.8
COc1ccc(-c2sc3cc4c(cc3c2C#Cc2ccc(N)cc2)OCO4)cc1,.,2.3,.,.,.,.
C[C@@H]1CN=C2N(CCNC(=O)CCC3CCCCC3)[C@H](Cc3ccc(O)cc3)CN21,-28.1,-2.0,-25.4,1.1,0.6,23.1
O=C(/C=C/c1ccco1)N(c1ccccn1)c1ccccn1,100.7*,16.6,13.7,10.6,0.1,34.4*
CC(=O)Nc1cc(C(C)(C)C)c(O)c(C(C)(C)C)c1,-14.6,2.3,4.1,30.6*,1.0,1.8
COc1ccc(S(=O)(=O)CC(=O)c2cc3cc(Br)ccc3oc2=O)cc1,10.1,7.6,13.0,28.8*,.,.
Cc1cccc[n+]1CC(=O)/C=C1\N(C)c2ccccc2C1(C)C,19.3,-17.4,-1.5,-1.5,0.5,-2.4
O=C(c1ccc(N2CCCCS2(=O)=O)cc1)N1CCN(c2ccc(N3CCOCC3)nn2)CC1,-11.6,-7.7,-9.1,-5.4,3.0*,-3.1
CN(C)Cc1nnnn1-c1cccc(-n2nnnc2CN(C)C)c1,-8.3,2.9,1.8,-7.7,-1.0,-8.0
COc1ccc(C(=O)COC(=O)c2cc(S(=O)(=O)NCc3ccccc3)ccc2O)cc1,+,-5.0,69.4*,0.8,0.2,-0.6
COc1cc(OC)c(C2Nc3cccc4cccc(c34)N2)c(OC)c1,70.2*,18.6,57.0*,5.8,.,.
CCOC(Cn1cc(C)c(=O)[nH]c1=O)OCC,0.8,-1.4,18.2,-11.1,0.2,-2.9
Cc1ccc(-c2ccc(/C=N/N=C3/NC(=O)C(CC(=O)O)S3)o2)c([N+](=O)[O-])c1 (stereo unspecified),36.6,-83.4,6.5,24.3,0.1,9.9
CCNC(=O)c1sc(=S)n(-c2ccc(C)cc2)c1N,-3.8,44.2*,-4.2,-15.1,1.1,8.2
CCOc1ccccc1C1NC(=O)c2ccccc2N1 (stereo unspecified),.,-7.1,.,.,.,.
CC(=O)C1=C(c2ccccc2)NC(=O)NC1c1ccc2c(c1)OCO2 (stereo unspecified),-6.1,0.4,5.0,2.0,.,.
O=C(CSc1ccc(F)cc1)NC1CCCCC1,-0.2,16.1,6.9,-14.1,0.6,1.0
CCNC(=O)OCCC12CC3CC(CC(C3)C1)C2,-11.6,-4.8,89.0*,-5.0,1.3,4.3
CC(=O)C1=CCC(c2ccc(Cl)cc2)N(S(=O)(=O)c2ccccc2)C1 (stereo unspecified),.,-0.2,.,.,.,.
SMILES,eIF4H inh,PABP1 MLLE inh,PABP polyA inh,M18AAP inhibitor,PERK inh,eIF4E 4G PPI
CCN1C(=O)[C@H]2[C@@H](c3ccc(C(F)(F)F)cc3)N[C@]3(CCCN(Cc4ccc(OC)cc4)C3=O)[C@H]2C1=O,.,-2.0,.,.,.,.
Cn1ccnc1C1CCCCN1Cc1nc(-c2ccc3c(c2)OCO3)no1 (stereo unspecified),-2.4,0.6,-5.9,-2.4,0.8,0.0
CC1CCc2sc(C(=O)NN=C3CCCC3)cc2C1 (stereo unspecified),.,-5.3,.,.,.,.
Cc1ccc(S(=O)(=O)c2cc(Nc3ccccc3)ccc2O)cc1,.,-3.0,.,.,.,.
Cc1ccc(CNC(=O)CCCC(=O)c2ccccc2)cc1,1.0,-9.1,0.3,-5.0,.,.
N#CC1(c2ccc(NC(=O)c3ccccc3F)cc2)CCCC1,0.4,0.7,18.6,5.6,-0.1,-8.2
CN(CCC#N)C(=O)COC(=O)c1c2c(nc3ccccc13)/C(=C/c1ccco1)CC2,95.3*,-5.1,5.9,21.3,0.1,7.2
Cc1cc(C)n(Cc2ccc(F)cc2)c(=O)c1C#N,0.0,-2.4,-3.1,2.8,0.0,3.0
CCC1CC(C)(C(=O)Nc2ccc(S(N)(=O)=O)cc2)OC1=O (stereo unspecified),-3.1,5.5,11.6,-2.1,2.9*,2.1
CCCOC(=O)Nc1nc2ccccc2o1,72.5*,10.6,51.8*,-0.4,1.4,-4.2
N#Cc1c(=O)c2nc(NCc3ccccc3)ncc2n2ccccc12,83.5*,10.1,53.5*,13.2,1.1,-5.8
COc1cccc(Nc2nc(-c3cccc(N4C(=O)c5ccccc5C4=O)c3)cs2)c1,42.7,-5.8,30.1,15.8,-1.8,-6.4
Cc1ccc(-c2ccc(/C=N/NC(=O)c3ccccc3O)o2)cc1,16.2,.,-1.1,6.8,3.1*,3.5
S=C(Nc1ccc(Nc2ccccc2)cc1)Nc1ccccn1,-8.0,38.4*,-4.5,1.4,0.4,1.2
O=C(O)C1Nc2c(O)cccc2C2C=CCC12 (stereo unspecified),99.3*,-1.0,6.4,6.2,0.4,48.5*[fluorescence artefact?]
COc1cc(N2CCCC2)c(OC)cc1/C=C1/NC(=S)NC1=O,?,i,-9.1,28.5*,0.7,27.9
Cc1cnc(NC(=O)CSc2nnc(COc3c(C)cccc3C)o2)s1,-6.2,4.9,-11.9,28.3*,-0.7,0.2
Cc1ccc(/C=C(\C#N)c2nn(-c3ccccc3)c(N)c2C#N)cc1,-13.2,-10.9,1.9,-1.8,-1.4,1.6
CCCCC(=O)NNC(=S)NC(=O)c1cccc([N+](=O)[O-])c1,-1.4,9.3,2.3,26.7,2.8,0.8
Cc1ccc(-n2c(C)n[nH]c2=S)cc1,-8.6,-10.1,6.4,30.2*,0.7,2.7
CCO/C=C/C(O)(CNC(=O)c1ccc(C(C)(C)C)cc1)C(F)(F)F (stereo unspecified),99.4,-10.9,+,-0.2,0.8,-3.4
Cn1c(=O)c([N+](=O)[O-])c(NCC2CCCO2)c2ccccc21 (stereo unspecified),4.4,10.1,9.9,-5.0,1.1,-4.3
